# esBAF inh = SWI/SNF esBAF complex inhibition | reporter increase, % at 12.5 µM | mouse ES cells, Bmi1-luciferase knock-in reporter, 24 h; 100% = twice the neutral-well signal | 350,000 tested, 2% active | AID 602393; in the data active = activation above about 40%;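 note: 0% = median of the plate's neutral control wells and 100% = double that signal; a rise in the Bmi1 reporter signal indicates esBAF inhibition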
# C2C12 statin = suppression of simvastatin myotoxicity. rescue of ATP level, % at 7.49 µM. AID 602340. C2C12 myotubes + simvastatin, ATP luminescence, 48 h; scaled: DMSO 0, geranylgeraniol control 100. 330,000 tested, 0.78% active;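 active = mean ATP rescue above about 67%, or every replicate alone reaching that limit, limit read from the data, passing the limit was not always enough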;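 note: myotubes were challenged with 10 µM simvastatin during compound exposure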
# MITF TRPM1 HTS = MITF TRPM1 promoter activation in melanoma cells; SK-MEL-5 TRPM1-promoter luciferase, 24 h; % of positive control, neutral wells = 0; activation, % at 12.5 µM; 300,000 tested, 0.75% active;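 active = mean activation of at least 80% with every replicate also reaching 80%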;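 note: 0% = neutral control wells and 100% = parthenolide positive control wells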
# Wnt bcat act = activators of Wnt/beta-catenin signaling. Wnt/beta-catenin reporter cell assay, activator, plate reader. activation, % at 9.35 µM. 300,000 tested, 1.2% active. AID 743398; in the data active = activation above about 30%, passing the limit was not always enough;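 note: 0% = neutral control wells and 100% = positive control wells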
# GAA850 FXN act = frataxin GAA850 promoter activation | 360,000 tested, 0.56% active | HEK293 lucGAA850 FXN promoter luciferase reporter, 24 h; percent of 10 µM SAHA response | activation, % at 6 µM;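 active = activation above the average of all compounds screened plus 3 SD, cutoff fixed separately per campaign, cut at about 7.5% in these data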;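 note: 0% = DMSO wells and 100% = 10 µM SAHA wells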
# GAA30 FXN cntr = GAA30 FXN promoter activation counter-screen; shares compounds with GAA850 FXN act; HEK293 lucGAA30 FXN promoter luciferase, 24 h; DMSO = 0%, 5 µM ipriflavone = 100%; activation, % at 6 µM; 1,900 tested, 66% active;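 active = mean activation above the mean of solvent-only control wells plus 3 SD, cut at about 22% in these data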;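 note: counterscreen of GAA850 promoter hits where activity marks nonselective or luminescence artifacts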
# FXN GAA850 conf = GAA850 FXN promoter activation confirmation; shares compounds with GAA850 FXN act; HEK293 lucGAA850 FXN promoter luciferase reporter, 24 h; 100% = activation by SAHA; activation, % at 6 µM; 1,900 tested, 86% active; AID 588351;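 active = mean activation above a set limit taken from the primary screen, cut at about 8% in these data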;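 note: 0% = DMSO wells and 100% = 10 µM SAHA wells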
# * hit, by the source's call; ? = inconclusive; · = no result shown. The list is not random: actives were taken first. Their share in the collection is about 3.3%.
SMILES,esBAF inh,C2C12 statin,MITF TRPM1 HTS,Wnt bcat act,GAA850 FXN act,GAA30 FXN cntr,FXN GAA850 conf
O=C(NCCc1ccc(Cl)cc1)c1cc2ccccn2n1,·,·,18,10,1,·,·
C[C@H](NC(=O)C[C@H]1C[C@@H]2c3cc(NC(=O)C4CCC4)ccc3O[C@@H]2[C@@H](CO)O1)c1ccccc1,3,2,·,·,·,·,·
Cc1ccc(O)c(-n2nc3ccccc3n2)c1,43*,4,?,10,9.2*,114*,35*
O=C(c1ccco1)N1CCN(C(=O)c2ccc(-c3ccccc3Cl)o2)CC1,56*,-5,?,-3,7.6*,88*,30*
CCOC(=O)c1c(CSC(=N)N)n(-c2ccccc2)c2cc(Br)c(OC(C)=O)cc12,-6,-9,?,0,10*,-7,33*
CC1CCCc2sc3nc(N4CCN(CCO)CC4)n4ncnc4c3c21 (stereo not given),22,-5,·,·,8.1*,33*,21*
COc1cc(C(=O)Nc2nc3ccccc3[nH]2)ccc1OC(F)F,·,·,43,0,9.6*,86*,36*
C[C@H](CO)N1C[C@H](C)[C@@H](CN(C)C(=O)C2CCC2)Oc2ncc(-c3cccc(F)c3)cc2C1=O,0,-13,·,·,·,·,·
C[C@@H]1CN([C@H](C)CO)C(=O)c2cc(NC(=O)NC3CCCCC3)ccc2O[C@@H](C)CCCCO[C@H]1CN(C)Cc1ccccc1,-1,·,·,·,·,·,·
C=CCn1c2ccccc2c(=O)c2cc(C#CC[C@@H](C)O)ccc21,52*,-2,94*,36*,11*,127*,44*
CNC(=S)Nc1ccc(-c2nc3ccc(C)cc3s2)cc1,-9,-1,78,-1,8.4*,114*,39*
O=C(CN1C(=O)NC2(CCCCCC2)C1=O)c1ccccc1,-12,-12,-4,4,2,·,·
COCCNc1nnc(SC(C)C(=O)Nc2ccc(-c3nc4ccc(C)cc4s3)cc2)s1 (stereo not given),9,1,72,·,8.8*,74*,29*
N/C(=N\OC(=O)c1cccs1)c1cccc(Br)c1,22,50,70,44*,8.0*,57*,8
OCCN(CCCn1c(C(F)(F)F)nc2ccccc21)c1nc(CN2CCCCC2)cs1,-4,1,7,-3,1,·,·
O=c1[nH]nc(CNc2ccc(OC(F)(F)F)cc2)c2ccccc12,28,-1,53,9,9.0*,40*,20*
Cc1cccc2cc(CN(C(=O)c3cnccn3)C3CCCCC3)c(Cl)nc12,3,2,0,-4,7.6*,11,5
O=C(N(c1ccccn1)c1ccccn1)C12CC3CC(CC(Cl)(C3)C1)C2,-5,7,-3,0,8.4*,18,6
Cc1ccsc1C(=O)N/N=C/c1ccc2c(c1)OCO2,·,·,12,21,8.8*,104*,29*
O=C(c1cc(COc2ccc(F)cc2Cl)on1)N1CCSCC1,78*,2,40,20,10*,110*,44*
C(=N\Nc1nc2ccccc2[nH]1)/c1c[nH]c2ccccc12,·,·,123*,·,9.8*,129*,44*
Cc1cc(C)n2nc(/C(C#N)=C/c3ccccn3)c(C#N)c2n1,-1,-3,-7,4,16*,32*,37*
C[C@H]1CN([C@@H](C)CO)C(=O)c2cc(-c3ccccc3F)cnc2O[C@@H]1CN(C)C(=O)NC1CCCC1,-2,8,·,·,·,·,·
CC(C)C[C@@]12C(=O)N(c3cccc(F)c3)C(=O)N1[C@H](c1ccc(Br)cc1)[C@@H]1C(=O)N(C(C)(C)C)C(=O)[C@@H]12,1,-1,5,-1,17*,29*,18*
C/C(=N\Nc1nc(C)cc(-c2ccccc2)n1)c1ccc(O)cc1,20,-18,·,4,0,·,·
SMILES,esBAF inh,C2C12 statin,MITF TRPM1 HTS,Wnt bcat act,GAA850 FXN act,GAA30 FXN cntr,FXN GAA850 conf
Cc1ccc(C)c(OCc2nc(-c3cccnc3)no2)c1,16,12,35,·,1,·,·
C[C@H](CO)N1C[C@H](C)[C@H](CN(C)S(=O)(=O)c2cn(C)cn2)OCCCC[C@H](C)Oc2ccc(NC(=O)Nc3ccc(C(F)(F)F)cc3)cc2C1=O,4,43,·,·,·,·,·
O=C(C[C@@H]1CC[C@H]2[C@@H](COC[C@@H](O)CN2C(=O)Nc2ccc(F)cc2)O1)NC1Cc2ccccc2C1,14,4,·,·,·,·,·
Cc1ccc(NC(=O)c2cnn(-c3ccccc3)c2C)cc1,-23,-19,·,22,2,·,·
COc1cc(/C=N/NC(=O)c2cccnc2)ccc1OC(=O)c1cc(OC)c(OC)c(OC)c1,5,25,7,2,0,·,·
CC1=CC(=C(C#N)c2nc3ccccc3s2)C=C(C)N1CC1CCCO1 (stereo not given),·,·,48,12,7.8*,39*,32*
CCc1nc2sc(C#N)c(N)c2c2c1CCCC2,-3,16,-10,·,10*,14,14*
O=C(NCc1nnc(SCC(=O)N2CCCCC2)o1)c1c(F)cccc1F,-5,-10,3,-1,0,·,·
CNC(=O)c1[nH]nc2c1CCc1cc(OC)ccc1-2,29,-5,54,3,4,·,·
O=C(N[C@@H]1CC[C@@H](CC(=O)N2CCCCC2)O[C@@H]1CO)c1cccc(F)c1,0,-5,·,·,·,·,·
O=C1c2ccccc2-c2onc3ccc(Oc4ccccc4)c1c23,-67,100*,-97,4,32*,51*,40*
O=C(N/N=C\c1cccc(Cl)c1)c1n[nH]c2c1CCCC2,·,·,100*,?,10*,73*,20*
COc1ccc(CC(N)c2csc(NC(=O)Nc3ccccc3Cc3ccccc3)n2)cc1 (stereo not given),-2,0,·,-9,15*,14,7.7*
Cc1ccc2c(CN3CCC(C)CC3)cc(=O)oc2c1,59*,2,48,·,8.6*,125*,46*
COc1cc2c(cc1OC)/C(=C/C(=O)c1ccc(C)cc1)NCC2,13,-3,22,-1,8.2*,37*,24*
NC(=S)NN=C1c2ccccc2-c2cc(Br)ccc21,-9,-3,-18,0,11*,17,14*

# Screening data: PubChem BioAssay, several laboratories
